This is a sample that favours compounds with a hit; in the whole collection about 3% have one here.
VDR inh – blocks the human vitamin D receptor; P11473; VDR-SRC2-3 peptide fluorescence polarization, 2 h; Potency, µM, hits mostly inhibitors; hit rate 0.93% among 400,000
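Signal is fluorescence polarization, reporting how far test compounds block the interaction of VDR with the SRC2-3 coregulator peptide after a 2 h room-temperature incubation.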
PLK1 PBD inh – inhibitors of human PLK1 polo-box domain binding | P53350 | Plk1 PBD binding of FITC phosphopeptide, fluorescence polarization | Potency, µM, most hits filed as inhibitors | hit rate 2.8% among 360,000 | AID 720504; note: series mostly up to about 57 µM; nearly all actives have a fitted effect of over 65% in size
ALOX12 inh – blocks human arachidonate 12S-lipoxygenase; purified 12hLO, xylenol orange hydroperoxide absorbance; Potency, µM (highest dose often 108 µM), usual class: inhibitors; hit rate 1.1% among 580,000
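Hydroperoxide product was detected by ferrous iron/xylenol orange as the 573 to 405 nm absorbance ratio. Arachidonic acid at 40 uM (final) was turned over for 30 min at room temperature by 150 nM human 12hLO, pH 7.0 Hepes buffer, after 15 min compound preincubation.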
GCN5L2 inh – GCN5L2 (KAT2A) acetyltransferase inhibition; GCN5L2 HAT assay, ThioGlo1 CoA-SH fluorescence; Potency, µM (series often up to 58.9 µM), most hits filed as inhibitors; hit rate 0.21% among 390,000; Q92830
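ThioGlo1-coupled HAT assay: 20nM GCN5L2, 70uM acetyl-CoA, 75uM H3(1-25) peptide, pH 7.5. Fluorescence read at 340/540nm at start and after 20 min at room temperature.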
A number is an active result; - = inactive; ? = inconclusive; . = no result given; ! = a repeat was not active; [ ] = another dose, or the depositor's remark. Calls come from the whole dose curve; as a rule, active = well fitted curve in the direction sought with a large enough effect; inconclusive = small, poorly fitted or top-dose-only effect, or another doubt; inactive = no such curve, though single readings can be large; an effect the other way counts as inactive or inconclusive.

SMILES	VDR inh	PLK1 PBD inh	ALOX12 inh	GCN5L2 inh
Cc1ccc(N2C(=O)NC(=O)/C(=C\c3cn(CC(=O)O)c4ccccc34)C2=O)cc1	-	26.7µM	-	-
Fc1ccc(C(OCCN2CCN(CCCc3ccccc3)CC2)c2ccc(F)cc2)cc1	-	.	2.73µM!	-
O=C(CN1C(=O)S/C(=C\C=C\c2ccccc2)C1=O)Nc1ccccc1C(=O)O	79.4µM	18.9µM	?	-
COc1ccc(-c2nc(CSCC(=O)N3CCC4(CC3)OCCO4)c(C)o2)cc1OC	-	-	-	-
Cc1ccc(C[N+](C)(C)C)o1	-	.	-	14.1µM!
O=C(O)Cn1cc(/C=C2\C(=O)NC(=O)N(Cc3ccco3)C2=O)c2ccccc21	?	9.47µM	?	-
C=CCc1cc(C=C2C(=O)NC(=O)NC2=O)cc(OC)c1OCc1ccc(C(=O)O)cc1	89.1µM	11.9µM	.	-
O=[N+]([O-])/C=C\c1ccc2c(c1)OCO2	.	.	11.2µM	.
Cc1cc(/C=C2\C(=O)NC(=O)N(c3ccc(F)cc3)C2=O)c(C)n1-c1cccc(C(=O)O)c1	-	16.8µM	?	-
O=C(O)c1nn(Cc2ccc(Cl)cc2)c2ccccc12	.	-	?	.
O=C1NC(=O)N(c2ccccc2F)C(=O)/C1=C/c1cn(CC(=O)N2CCOCC2)c2ccccc12	?	4.74µM	?	-
CC(C)=CCCC1(C)C=Cc2c(O)c3c(c(CC=C(C)C)c2O1)OC12C(CC4CC1C(C)(C)OC2(C/C=C(/C)C(=O)O)C4O)C3=O (centres undefined)	50.1µM	.	.	?
Cc1[nH]nc2c1C(c1cccc(OCC(C)C)c1)SCC(=O)N2 (centres undefined)	.	.	-	.
Cn1nc(C2CCCCC2)cc1[C@H]1CN2CC[C@H]1C[C@@H]2CNC(=O)NCc1ccccc1	.	.	-	.
COC(=O)Cn1cc(C=C2C(=O)N(C)C(=O)N(C)C2=O)c2ccccc21	-	?	-	-
COc1cc(OC)c(/C=C2\C(=O)Nc3ccccc32)c(OC)c1	-	-	-	-
C=CCc1cc(C=C2C(=O)N(C)C(=O)N(C)C2=O)cc(OCC)c1OCc1ccccc1	?	7.52µM	?	-
O=Cc1c(C(=O)O)n(Cc2ccc(Cl)cc2)c2ccccc12	-	-	11.2µM	-
NCC(O)c1cc(O)c(O)cc1F (centres undefined)	28.2µM!	-	?	-
CC1=NN(c2ccccc2)C(=O)/C1=C/c1c(O)[nH]c(=O)[nH]c1=O	-	-	?	-
COc1ccc(N2CCN(C(=O)c3cc(=O)[nH]c4ccccc34)CC2)cc1	-	26.7µM	-	-
CCNC(=S)NCCC1=c2ccccc2=N/C1=C\c1c(O)n(C)c(=O)n(C)c1=O	31.6µM	1.06µM	?	-
O=[S+]1([O-])NCC2(CCN(CC3CCCC3)C2)Oc2ncccc21 (centres undefined)	.	.	-[6.33 µM]	.
CCc1c(C)nc(N)nc1N1N=C1SC	-	-	-	-[0.501 µM]
Cn1cc(C(=O)Cn2cnc3ccccc32)c2ccccc21	.	.	-	.
SMILES	VDR inh	PLK1 PBD inh	ALOX12 inh	GCN5L2 inh
N=C1/C(=C\c2ccc(OC(=O)c3ccccc3Cl)cc2)C(=O)N=C2SC(N3CCOCC3)=NN12	?	29.9µM	-	?
O=C(O)Cn1cc(/C=C2\C(=O)NC(=O)N(c3ccc(Br)cc3)C2=O)c2ccccc21	?	2.99µM	-	-
Cc1ccc(N2C(=O)NC(=O)/C(=C\c3cccn3C(C)(C)C)C2=O)cc1	-	?	-	-
COCCN1CCC(N2CCN(C(=O)Cc3ccc(F)cc3)CC2)C1=O (centres undefined)	.	.	-	.
CC(C)n1nc(C(=O)NCC2(N3CCOCC3)CCCCC2)c2ccccc2c1=O	.	.	-	.
CCc1c(C)nc(N)nc1N1N=C1SC(C(C)=O)C(C)=O	22.4µM	-	-	-
Cc1ncc2c(n1)C[C@@H]1CC[C@H]2N1C(=O)NCc1ccccc1	.	.	-	.
CN(C)C(=O)Oc1ccc2c(=O)c(-c3ccc(Br)cc3)coc2c1	.	.	-	.
O=C1C=CC(=O)c2c1ccc1c2ccc2ccccc21	3.16µM	.	.	-
Cn1c(O)c(C=NCCc2c[nH]c3ccccc23)c(=O)n(C)c1=O	-	-	-	-
COC(=O)c1ccc(Cl)cc1NC(=O)N(Cc1ccc(C)o1)C1CCN(Cc2ccccc2)CC1	.	.	-	.
CC(=O)Nc1ccc(S(=O)(=O)NC[C@H]2C[C@@H]3CCN2C[C@@H]3c2cc(C3CCCC3)nn2C)cc1	.	.	-	.
C#C[C@H]1CN2CC[C@H]1C[C@@H]2COC(=O)NCCC	.	.	8.91µM	.
CCc1ccccc1N1C(=O)NC(=O)/C(=C\c2cc(C)n(C)c2C)C1=O	?	-	?	-
CCN(CC)c1ccc(/C=C2\C(=O)NC(=O)N(Cc3ccco3)C2=O)cc1	?	?	44.7µM	-
CCN1C(=O)NC(=O)/C(=C\c2cn(CC(=O)N3CCCCC3)c3ccccc23)C1=O	-	?	-	-
CN1C(=O)C(=Cc2ccc(N3CCOCC3)o2)C(=O)N(C)C1=O	-	-	-	-
